Source: PubChem BioAssay (several laboratories)
Shown are actives, neighbours in structure and some others; about 1.2% of the full set was active somewhere.
APOBEC3A inh = blocks human APOBEC3A ssDNA deamination; P31941; recombinant A3A, FAM/TAMRA ssDNA deamination fluorescence; inhibition, % at 20 µM; 330,000 tested, 0.41% active; AID 493011;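 active = at least 40% inhibition at 20 µM here, with at most 30% in a related deaminase screen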
Target sequence (P31941 whole entry, looked up): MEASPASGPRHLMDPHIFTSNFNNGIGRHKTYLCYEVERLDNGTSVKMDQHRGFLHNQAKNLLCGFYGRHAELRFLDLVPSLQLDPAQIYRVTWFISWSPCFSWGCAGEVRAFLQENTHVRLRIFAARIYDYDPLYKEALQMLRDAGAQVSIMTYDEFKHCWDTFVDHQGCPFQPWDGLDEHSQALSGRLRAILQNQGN
APOBEC3G inh = blocks human APOBEC3G single-stranded DNA deamination; 330,000 tested, 0.28% active; inhibition, % at 20 µM; Q9HC16; recombinant A3G, ssDNA deamination FAM/TAMRA fluorescence;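 active = inhibition of at least 40% at 20 µM, with no more than 30% in the related APOBEC3A deaminase screen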
Target sequence (Q9HC16 whole entry, looked up): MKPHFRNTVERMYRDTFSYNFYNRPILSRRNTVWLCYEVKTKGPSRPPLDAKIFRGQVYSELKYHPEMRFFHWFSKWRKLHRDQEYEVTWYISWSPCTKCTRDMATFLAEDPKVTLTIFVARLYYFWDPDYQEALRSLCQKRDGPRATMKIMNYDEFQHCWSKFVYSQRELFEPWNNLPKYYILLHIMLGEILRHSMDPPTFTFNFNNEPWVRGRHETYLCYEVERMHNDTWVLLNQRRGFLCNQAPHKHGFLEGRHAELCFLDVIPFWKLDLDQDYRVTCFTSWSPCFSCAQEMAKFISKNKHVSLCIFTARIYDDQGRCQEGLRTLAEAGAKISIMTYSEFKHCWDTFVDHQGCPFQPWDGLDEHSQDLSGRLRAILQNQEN
NALP1 inh = inhibitors of NALP1 inflammasome in yeast; S. cerevisiae NALP1/ASC/caspase-1 growth, X-gal OD620, 72 h; inhibition, % at 10 µM; 280,000 tested, 0.61% active; AID 2071; in the data active = inhibition mostly above about 24%, no sharp cut-off; inactive = mostly below about 32%
PolyA inhibitor = blocks polyadenylation in yeast reporter cells | 300,000 tested, 0.02% active | activity score, % at 12 µM | S. cerevisiae SKY197-pL101 polyadenylation reporter, beta-gal luminescence; efflux-impaired pdr1/pdr3 knockout yeast; score 100 = 6 SD above DMSO | AID 1875;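 active = lowest replicate activity score at least 50, where 100 means six control SD above control mean; inconclusive = lowest score under 50 but half or more replicates reach 50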;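 also: yeast exposed to compound for 9 h at 30 °C; higher score means more reporter readthrough which indicates perturbed polyadenylation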
APOBEC3A confirm = APOBEC3A (human) deaminase inhibition, confirmed; shares compounds with APOBEC3A inh; recombinant A3A, ssDNA deaminase UDG fluorescence assay; inhibition, % at 20 µM; 1,400 tested, 63% active;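 active = inhibition reaching a set limit, 80% of the first screen's cutoff, at 20 µM in any replicate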
UDG A3A counter = inhibits UDG, flagging false APOBEC3A inhibitors | shares compounds with APOBEC3A inh | inhibition, % at 20 µM | UDG counterscreen, FAM/TAMRA uracil oligo fluorescence | 1,000 tested, under 10 active; call rule not given here
Each line names hits and unclear results; the compound was inactive in the other large screens (follow-up assays come after a bar, where shown).

CCOC(=O)C1CCN(C(=O)Cc2cccc3ccccc23)CC1	APOBEC3A inh 40.2 | APOBEC3A confirm 57.7 | UDG A3A counter inactive
COc1ccc(C2=[N+](C)CCn3cccc32)c(OC)c1	APOBEC3A inh 62.9 | APOBEC3A confirm 73.4 | UDG A3A counter inactive
COc1ccc(CN(CC(=O)NCC2CCCO2)C(=O)CNS(=O)(=O)c2ccccc2)cc1 (stereo not given)	none
CSc1ccc(S(=O)(=O)N2CCC(C(=O)NCc3ccccn3)CC2)cc1	APOBEC3A inh 59.5 | APOBEC3A confirm 53.2 | UDG A3A counter inactive
CCOC(=O)C1CCN(C(=O)C(C)Sc2nnc3ccccn23)CC1 (stereo not given)	APOBEC3A inh 59.5 (no result: NALP1 inh, PolyA inhibitor) | APOBEC3A confirm inactive | UDG A3A counter inactive
CCOC(=O)[C@H]1[C@H]2COc3ccccc3[C@@H]2N2C(=O)c3ccccc3NC(=O)[C@@]12C	none (no result: NALP1 inh, PolyA inhibitor)
O=C(Nc1ccc(F)cc1F)c1noc2c1CCC2	APOBEC3A inh 50 | APOBEC3A confirm 33
CN(c1ccc(C(=O)Nc2cccnc2)cc1)S(=O)(=O)c1ccccc1	APOBEC3A inh 52 | APOBEC3A confirm inactive
CCOC(=O)c1c(NC(=O)Cn2ccsc2=N)sc(C)c1C	APOBEC3A inh 56.8 | APOBEC3A confirm inactive
CCOCc1cnc(C)nc1NCC(=O)c1c(C)[nH]c2cc(C)ccc12	APOBEC3A inh 56 | APOBEC3A confirm 64 | UDG A3A counter inactive
COc1ccc(C(=O)Nn2c(CC(C)C)nc3cc(Cl)ccc3c2=O)c(OC)c1	none
COc1ccccc1NCCC(=O)OCC(=O)NCc1ccco1	APOBEC3A inh 44.4 | APOBEC3A confirm 23.8 | UDG A3A counter inactive
CCN(CC(=O)Nc1ccc(NC(C)=O)cc1)CC(=O)Nc1cc(C)on1	none (no result: NALP1 inh, PolyA inhibitor)
O=C(CSc1nnc(NC(=O)c2ccccc2C(=O)O)s1)Nc1ccccc1Cl	APOBEC3A inh 60.3 | APOBEC3A confirm 46.5 | UDG A3A counter inactive
O=C(/C=C/c1ccccc1)c1cc(Br)ccc(=O)c1O	APOBEC3A inh 41 | APOBEC3A confirm 40
O=C(OCC(O)COc1ccccc1)c1ccc([N+](=O)[O-])cc1 (stereo not given)	none
COC(=O)c1ccc2c(c1)C(C)(C)C(/C=C/c1ccc(OC)c(OC)c1OC)=[N+]2C	APOBEC3A inh 94.8 | APOBEC3A confirm 82.8 | UDG A3A counter inactive
Cc1cccc(C)c1NC(=O)CSc1nnc(NC(=O)c2ccccc2C(=O)O)s1	APOBEC3A inh 63.8 | APOBEC3A confirm inactive
COc1ccc(C2SCC(=O)N2c2c(C)n(C)n(-c3ccccc3)c2=O)cc1 (stereo not given)	none
Nc1nc(SCc2cccc([N+](=O)[O-])c2)n[nH]1	none
COc1ccc(Cl)cc1NC(=O)Cn1c(C)csc1=O	none (no result: NALP1 inh, PolyA inhibitor)
CC(C)c1ccc(N(CC(=O)NN=C2CCN(C)CC2)S(=O)(=O)c2ccccc2)cc1	APOBEC3A inh 64.6 | APOBEC3A confirm inactive | UDG A3A counter inactive
Cc1cc(C)nc(/N=C2/NC(=O)CS2)n1	APOBEC3A inh 63.8 | APOBEC3A confirm inactive | UDG A3A counter inactive
O=C(COC(=O)/C=C/c1ccco1)NCc1ccco1	APOBEC3A inh 48.8, PolyA inhibitor inconclusive | APOBEC3A confirm 36.3 | UDG A3A counter inactive
O=C(O)c1cccc(-n2cccc2/C=C2/NC(=O)N(Cc3ccccc3F)C2=O)c1	APOBEC3A inh 61.7 | APOBEC3A confirm 62.1 | UDG A3A counter inactive
COC(=O)COc1ccccc1/C=C1/NC(=O)NC1=O	none
O=C(COc1ccccc1/C=C1/NC(=O)NC1=O)Nc1ccccc1	APOBEC3A inh 46.1 | APOBEC3A confirm 68.2 | UDG A3A counter inactive
Cn1c(COc2ccc(C(=O)O)cc2)nc2ccccc21	none
CC(Nc1ccc(F)cc1)=[N+](C)CCNS(=O)(=O)c1ccc(Cl)cc1	APOBEC3A inh 54.6 | APOBEC3A confirm inactive
O=C(N/N=C/c1ccccc1[N+](=O)[O-])c1ccncc1	none
O=[N+]([O-])c1ccc(S(=O)(=O)NCCS(=O)(=O)N2CCN(c3ccccc3)CC2)cc1	none
O=[N+]([O-])c1ccccc1/C=N/NC1=NCCN1	APOBEC3A inh 50.3 (no result: NALP1 inh) | APOBEC3A confirm 63.6 | UDG A3A counter inactive
O=C(COC(=O)c1ccc(S(=O)(=O)N2CCCCC2)cc1)NCc1ccccc1	none (no result: NALP1 inh, PolyA inhibitor)
CSc1ccc(/C=N/n2c(C3CCCCC3)n[nH]c2=S)cc1	none
CCOC(=O)c1sc(N=NC2=C(O)CCCC2=O)c(C(=O)OCC)c1C	APOBEC3A inh 40 | APOBEC3A confirm 18 | UDG A3A counter inactive
Cc1ccc(NC(=O)COC(=O)CCc2c(C)nc3nc(N)nn3c2C)cc1C	none (no result: NALP1 inh, PolyA inhibitor)
CC1CCC(C(C)C)C(OCC(O)C[N+]2(C)CCCCC2)C1 (stereo not given)	APOBEC3A inh 78.1 | APOBEC3A confirm 73.9 | UDG A3A counter inactive
C=CCNC(=O)c1ccccc1NC(=O)C1CCN(S(=O)(=O)c2ccc(SC)cc2)CC1	APOBEC3A inh 43.6 | APOBEC3A confirm 59.7 | UDG A3A counter inactive
CCOc1ccc(S(=O)(=O)N2CCN(C(=O)CCC(=O)N3CCOCC3)CC2)cc1	none (no result: NALP1 inh)
O=C(NCc1ccc2c(c1)OCO2)c1ccc(Br)cc1	none
O=C(COC(=O)/C=C/c1ccco1)Nc1ncc(C(F)(F)F)cc1Cl	APOBEC3A inh 51.1 | APOBEC3A confirm 50.4 | UDG A3A counter inactive
Cc1nn(Cc2ccc(F)cc2)c(C)c1NC(=O)c1cc2ncc(Br)cn2n1	APOBEC3A inh 40.7 | APOBEC3A confirm inactive
CCN1CCN(c2ccc(NC(=O)c3cc4ccccc4cc3OC)cc2C)CC1	APOBEC3A inh 41 (no result: NALP1 inh, PolyA inhibitor) | APOBEC3A confirm 73 | UDG A3A counter inactive
COc1ccc(C(=O)Nn2c(SCC(=O)NC3CCCC3)nc3ccccc3c2=O)cc1	none
CCOc1ccc(S(=O)(=O)NCc2ccccn2)c(C)c1C	none
CC1CCN(C(=O)COC(=O)c2ccc(=O)n(Cc3ccccc3)n2)CC1	none (no result: NALP1 inh)
COc1ccc(-c2nc3c4ccccc4ccn3c2CN2CCOCC2)cc1OC	none (no result: NALP1 inh)
Cc1ccc(N2C(SCC(=O)O)=NC(=Nc3cccc(C)c3)C23CCCC3)cc1	APOBEC3A inh 44 | APOBEC3A confirm 15 | UDG A3A counter inactive
ClC(/C=N/n1cnnc1)=C/c1ccccc1	none
CCN(CC)S(=O)(=O)c1ccc(N2CC(C(=O)N3Cc4ccccc4CC3C(N)=O)CC2=O)cc1 (stereo not given)	none (no result: NALP1 inh, PolyA inhibitor)
COc1ccc2nc(Nc3nc4cc5c(cc4s3)OCO5)sc2c1	APOBEC3A inh 46.1 | APOBEC3A confirm 38.6 | UDG A3A counter inactive
COc1ccc(N(CC(=O)NCCSc2ccc(C)cc2)S(=O)(=O)c2ccccc2)c(OC)c1	APOBEC3A inh 53.8 | APOBEC3A confirm 40.5 | UDG A3A counter inactive
Cc1ccc(C)c(N2CCN(S(=O)(=O)c3ccc4c(c3)NC(=O)CS4)CC2)c1	none
CCOC(=O)C1=C(CC)Nc2ccccc2N/C1=N\S(=O)(=O)c1cccc(C(C)=O)c1	none (no result: NALP1 inh, PolyA inhibitor)
CCN(CC)C(=O)Cn1c(C)c(/C=C/c2cc[n+](C)cc2)c2ccccc21	APOBEC3A inh 64 | APOBEC3A confirm 62 | UDG A3A counter inactive
COc1ccccc1N1CCN(C2CC(=O)N(c3cccc(Cl)c3)C2=O)CC1 (stereo not given)	none
COc1ccc(N(CC(=O)NCC(C)C)S(=O)(=O)c2ccccc2)cc1	APOBEC3A inh 40.7 | APOBEC3A confirm inactive
CCOC(=O)C1CCN(C(=O)C(C)Sc2ccc(Cl)cc2)CC1 (stereo not given)	none
Cc1ccc(-n2c(N)c(C(=O)N3CCOCC3)sc2=S)cc1	none
